Laboratory results: PubChem BioAssay AID1159580 (chemical genetic matrix, 2015)
Several values for one entry are separate records, joined by “and”; a condition that tells them apart may be missing. Equal entries are not always repeated. The campaign covered roughly 5,500 compounds. About 2,000 (36%) were called active. About 18% were inconclusive and are not listed. No stated cut-off is given here; in the data, active means normalized growth mostly below about 0.91 (no sharp cut-off); inconclusive means no clear call, values can overlap the other calls; inactive means mostly above about 0.92. This is one part of the list.

Experiment: chemical genetic growth profiling, strain panel (AID 1159580);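 further: tested at 20 µM; growth read once vehicle control cultures reached saturation at 30 °C; 1 = growth at the plate median or of vehicle wells; lower values mean less growth of the strain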
Details: growth OD

Measured: normalized growth

O=c1[nH]cc(F)c(=O)[nH]1
inactive: S. cerevisiae deletion strains, locus YKL068W, hits give low values 0.995 | S. cerevisiae deletion strains, locus YKL085W, strain MDH1 (second series), hits give low values 0.965 | S. cerevisiae deletion strains, locus YKL085W, strain MDH1, hits give low values 0.965 | S. cerevisiae deletion strains, locus YKR091W, strain srl3, hits give low values 1.01 | S. cerevisiae deletion strains, locus YLR102C, strain apc9, hits give low values 0.943 | S. cerevisiae deletion strains, locus YLR262C, strain YPT6, hits give low values 0.647 | S. cerevisiae deletion strains, locus YLR330W, strain CHS5, hits give low values 0.966 | S. cerevisiae deletion strains, locus YMR078C, strain ctf18, hits give low values 0.994 | S. cerevisiae deletion strains, locus YMR205C, strain PFK2, hits give low values 0.919 | S. cerevisiae deletion strains, locus YMR263W, strain SAP30, hits give low values 0.957 and 1.01 | S. cerevisiae deletion strains, locus YMR307W, strain GAS1, hits give low values 0.901 and 0.99 | S. cerevisiae deletion strains, locus YNL175C, strain NOP13, hits give low values 1.03 | S. cerevisiae deletion strains, locus YNL197C, strain WHI3, hits give low values 1.01 | S. cerevisiae deletion strains, locus YNL224C, strain SQS1, hits give low values 0.929 | S. cerevisiae deletion strains, locus YOR061W, strain CKA2, hits give low values 0.947 | S. cerevisiae deletion strains, locus YOR083W, strain WHI5 (second series), hits give low values 1.03 | S. cerevisiae deletion strains, locus YOR144C, strain elg1, hits give low values 0.999 | S. cerevisiae deletion strains, locus YOR316C, strain cot1, hits give low values 0.958 | S. cerevisiae deletion strains, locus YPL055C, strain LGE1, hits give low values 0.955 | S. cerevisiae deletion strains, locus YPL241C, strain CIN2, hits give low values 1.03 | S. cerevisiae deletion strains, locus YPR119W, strain clb2, hits give low values 1.03 | S. cerevisiae deletion strains, locus YPR141C, strain kar3, hits give low values 1.03 | S. cerevisiae deletion strains, locus YPR163C, strain tif3, hits give low values 0.981
active: S. cerevisiae deletion strains, locus YKL009W, strain mrt4, hits give low values 0.862 | S. cerevisiae deletion strains, locus YKL160W, strain elf1, hits give low values 0.671 | S. cerevisiae deletion strains, locus YKL190W, strain CNB1, hits give low values 0.858 | S. cerevisiae deletion strains, locus YKR001C, strain vps1, hits give low values 0.471 | S. cerevisiae deletion strains, locus YKR026C, strain gcn3, hits give low values 0.83 | S. cerevisiae deletion strains, locus YLL001W, strain dnm1, hits give low values 0.456 | S. cerevisiae deletion strains, locus YLL026W, hits give low values 0.588 | S. cerevisiae deletion strains, locus YLL041C, strain sdh2, hits give low values 0.849 | S. cerevisiae deletion strains, locus YLR027C, strain aat2, hits give low values 0.537 | S. cerevisiae deletion strains, locus YLR039C, strain RIC1, hits give low values 0.601 | S. cerevisiae deletion strains, locus YLR058C, strain SHM2, hits give low values 0.746 | S. cerevisiae deletion strains, locus YLR113W, strain HOG1, hits give low values 0.772 | S. cerevisiae deletion strains, locus YLR221C, strain rsa3, hits give low values 0.411 | S. cerevisiae deletion strains, locus YLR258W, strain gsy2, hits give low values 0.542 | S. cerevisiae deletion strains, locus YLR262C, strain YPT6 (second series), hits give low values 0.63 | S. cerevisiae deletion strains, locus YLR268W, strain sec22, hits give low values 0.726 | S. cerevisiae deletion strains, locus YLR320W, strain mms22, hits give low values 0.509 | S. cerevisiae deletion strains, locus YLR342W, strain FKS1 (second series), hits give low values 0.743 | S. cerevisiae deletion strains, locus YLR342W, strain FKS1, hits give low values 0.807 | S. cerevisiae deletion strains, locus YLR357W, strain rsc2, hits give low values 0.775 | S. cerevisiae deletion strains, locus YLR370C, strain arc18, hits give low values 0.562 | S. cerevisiae deletion strains, locus YLR371W, strain rom2, hits give low values 0.867 | S. cerevisiae deletion strains, locus YLR384C, strain iki3, hits give low values 0.809 | S. cerevisiae deletion strains, locus YLR418C, strain cdc73, hits give low values 0.819 | S. cerevisiae deletion strains, locus YML016C, strain PPZ1, hits give low values 0.864 | S. cerevisiae deletion strains, locus YML032C, strain rad52, hits give low values 0.642 | S. cerevisiae deletion strains, locus YML120C, strain ndi1, hits give low values 0.464 | S. cerevisiae deletion strains, locus YML124C, strain tub3, hits give low values 0.914 | S. cerevisiae deletion strains, locus YMR058W, strain fet3, hits give low values 0.562 | S. cerevisiae deletion strains, locus YMR125W, strain sto1, hits give low values 1.12 [resistant] | S. cerevisiae deletion strains, locus YMR129W, hits give low values 0.701 | S. cerevisiae deletion strains, locus YMR223W, strain ubp8, hits give low values 0.613 | S. cerevisiae deletion strains, locus YMR231W, strain pep5, hits give low values 0.793 | S. cerevisiae deletion strains, locus YNL067W, strain RPL9B, hits give low values 0.84 | S. cerevisiae deletion strains, locus YNL071W, strain lat1, hits give low values 0.698 | S. cerevisiae deletion strains, locus YNL128W, strain TEP1, hits give low values 0.784 | S. cerevisiae deletion strains, locus YNL183C, strain NPR1, hits give low values 0.611 | S. cerevisiae deletion strains, locus YNL209W, strain ssb2, hits give low values 0.647 | S. cerevisiae deletion strains, locus YNL233W, strain BNI4, hits give low values 0.843 | S. cerevisiae deletion strains, locus YNL248C, strain rpa49, hits give low values 0.346 | S. cerevisiae deletion strains, locus YNL250W, strain rad50, hits give low values 0.848 | S. cerevisiae deletion strains, locus YNL271C, strain bni1, hits give low values 0.811 | S. cerevisiae deletion strains, locus YNL298W, strain CLA4, hits give low values 0.905 | S. cerevisiae deletion strains, locus YNL307C, strain MCK1, hits give low values 0.756 | S. cerevisiae deletion strains, locus YNL322C, strain KRE1 (second series), hits give low values 0.65 | S. cerevisiae deletion strains, locus YNR049C, strain mso1, hits give low values 0.647 | S. cerevisiae deletion strains, locus YNR052C, strain pop2, hits give low values 0.909 | S. cerevisiae deletion strains, locus YOL012C, strain htz1 2.56 [resistant] | S. cerevisiae deletion strains, locus YOL147C, strain pex11, hits give low values 0.796 | S. cerevisiae deletion strains, locus YOR001W, strain rrp6, hits give low values 0.193 | S. cerevisiae deletion strains, locus YOR069W, strain VPS5, hits give low values 0.858 | S. cerevisiae deletion strains, locus YOR070C, strain gyp1, hits give low values 0.622 | S. cerevisiae deletion strains, locus YOR080W, strain dia2, hits give low values 0.809 | S. cerevisiae deletion strains, locus YOR083W, strain WHI5, hits give low values 0.686 | S. cerevisiae deletion strains, locus YOR106W, strain vam3, hits give low values 0.394 | S. cerevisiae deletion strains, locus YOR136W, strain idh2, hits give low values 0.902 | S. cerevisiae deletion strains, locus YOR184W, strain ser1, hits give low values 0.561 | S. cerevisiae deletion strains, locus YOR231W, strain MKK1, hits give low values 0.549 | S. cerevisiae deletion strains, locus YOR265W, strain rbl2, hits give low values 0.654 | S. cerevisiae deletion strains, locus YOR270C, strain vph1, hits give low values 0.397 | S. cerevisiae deletion strains, locus YOR290C, strain snf2, hits give low values 0.415 | S. cerevisiae deletion strains, locus YPL051W, strain arl3, hits give low values 0.598 | S. cerevisiae deletion strains, locus YPL078C, strain atp4, hits give low values 0.482 | S. cerevisiae deletion strains, locus YPL106C, strain sse1, hits give low values 0.709 | S. cerevisiae deletion strains, locus YPL240C, strain hsp82, hits give low values 0.671 | S. cerevisiae deletion strains, locus YPL256C, strain CLN2, hits give low values 0.714 | S. cerevisiae deletion strains, locus YPR167C, strain met16, hits give low values 0.831 | S. cerevisiae deletion strains, strain wtn01, hits give low values 0.635 | S. cerevisiae strains, strain wild type, hits give low values 0.776
